Source: PubChem BioAssay (EPA / NIEHS)
Results filed as inconclusive are left out. Calls of active or inactive are those of the source. The calls were made as follows, unless noted: active = hit-call score of the fitted dose curve at least 0.9, where 1 is the maximum; inconclusive = response in the unintended direction; inactive = score below 0.9.

How the values were obtained:
[1] = CCTE_Shafer_MEA_acute_network_burst_percentage: CCTE's Neural Acute Assay for Percentage of Network Bursts, Shafer Lab (AID 2284022; active = hit-call score of the fitted dose curve at least 0.9, where 1 is the maximum; inactive = score below 0.9;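 also: curves fitted for loss so actives lower network burst percentage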)
Method in brief: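 Cortical neurons from rat were grown over microelectrode arrays and used on day 13 or 15 in vitro. Wells with at least 10 active electrodes received test chemical at 0.03-40 uM. Activity during 40 min of exposure was compared with the preceding 40-min baseline.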

[2] = CCTE_Shafer_MEA_acute_cross_correlation_area: CCTE's Neural Acute Assay for Area of Cross Correlation, Shafer Lab (AID 2284024; active = hit-call score of the fitted dose curve at least 0.9, where 1 is the maximum; inactive = score below 0.9;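 also: rat primary cortical neuron networks on 48-well MEA at DIV 13 or 15 with 40 min exposure; area under pooled inter-electrode spike cross-correlation near zero lag as percent change from own baseline; curves fitted for loss of cross-correlation area so actives lower synchrony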)
Method in brief: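 Acute exposure of mature rat cortical networks (day 13 or 15 post-plating) to 0.03-40 uM compound. Spontaneous spiking on MEA, 40 min pre- and post-dose at 37 C.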

[3] = CCTE_Shafer_MEA_acute_cross_correlation_HWHM: CCTE's Neural Acute Assay for Cross Correlation at Half Width at Half Maximum, Shafer Lab (AID 2284026; active = hit-call score of the fitted dose curve at least 0.9, where 1 is the maximum; inactive = score below 0.9;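 also: percent change per well from pre-dose baseline in spike cross-correlogram half width; hits are a decrease in cross-correlogram half width relative to DMSO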;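 as to outcome: spontaneous network firing of rat primary cortical neurons on multiwell microelectrode arrays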)
Method in brief: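 Primary cortex (rat), MEA, DIV 13/15; compound 0.03-40 uM; 40 min pre + 40 min post at 37 C; spike threshold 8x rms; wells need ≥10 active electrodes; endpoint = % change in cross-correlogram HWHM vs baseline, DMSO negative control.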

[4] = CCTE_Shafer_MEA_acute_synchrony_index: CCTE's Neural Acute Assay for Synchrony, Shafer Lab (AID 2284027; active = hit-call score of the fitted dose curve at least 0.9, where 1 is the maximum; inactive = score below 0.9;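 also: fitted for loss of signal so actives lower synchrony relative to DMSO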)
Method in brief: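 Readout is percent change in the unitless network synchrony index (0 low, 1 high) between a 40-min baseline and a 40-min recording in compound. Cultures were primary rat cortical neurons on MEAs, treated at 0.03-40 uM on DIV 13 or 15.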

[5] = CCTE_Deisenroth_AIME_384WELL_CTox_Active: Cytotoxicity Assessment (CTOX) in CCTE's 384-well Estrogen Receptor Transactivation Assay with AIME metabolic competence (metabolism positive), Deisenroth Lab (AID 2284037);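 also: activity means signal loss indicating cell death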
Method in brief: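 Chemicals pre-incubated 2 hours with alginate-immobilised phenobarbital/beta-naphthoflavone-induced male Sprague Dawley rat liver S9, then conditioned medium applied 24 hour to VM7Luc4E2 cells. Viability by fluorogenic protease substrate; 10-point series 0.002 - 200 uM.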

[6] = CCTE_Deisenroth_AIME_384WELL_CTox_Inactive: Cytotoxicity Assessment (CTOX) in CCTE's 384-well Estrogen Receptor Transactivation Assay without AIME metabolic competence (metabolism negative), Deisenroth Lab (AID 2284039);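 also: cell viability via live-cell protease substrate cleaved to fluorescent probe; cells exposed 24 h to medium preincubated 2 h with alginate-water beads without S9; loss of fluorescence signal means loss of viability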
Method in brief: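 VM7Luc4E2 cells, metabolism-negative arm: test chemicals (0.002–200 uM, 10 points) pre-incubated 2 h with alginate-water microspheres, then medium transferred to cells for 24 h. Viability read as protease-substrate cleavage to fluorescent probe; loss-of-signal, bidirectional fitting.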

[7] = target: Estrogen receptor (Homo sapiens) (UniProt P03372); assay: CCTE_Deisenroth_AIME_384WELL_LUC_Shift: CCTE's 384-well Estrogen Receptor Transactivation Assay with AIME metabolic competence data shift (ERTA luciferase; difference in metabolism positive and negative), Deisenroth Lab (AID 2284041; active = hit-call score of the fitted dose curve at least 0.9, where 1 is the maximum; inactive = score below 0.9;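 also: shift is response with S9 minus without S9 so positive means metabolism raised ER signal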)
Sequence of Estrogen receptor (Homo sapiens) (P03372 whole entry, looked up): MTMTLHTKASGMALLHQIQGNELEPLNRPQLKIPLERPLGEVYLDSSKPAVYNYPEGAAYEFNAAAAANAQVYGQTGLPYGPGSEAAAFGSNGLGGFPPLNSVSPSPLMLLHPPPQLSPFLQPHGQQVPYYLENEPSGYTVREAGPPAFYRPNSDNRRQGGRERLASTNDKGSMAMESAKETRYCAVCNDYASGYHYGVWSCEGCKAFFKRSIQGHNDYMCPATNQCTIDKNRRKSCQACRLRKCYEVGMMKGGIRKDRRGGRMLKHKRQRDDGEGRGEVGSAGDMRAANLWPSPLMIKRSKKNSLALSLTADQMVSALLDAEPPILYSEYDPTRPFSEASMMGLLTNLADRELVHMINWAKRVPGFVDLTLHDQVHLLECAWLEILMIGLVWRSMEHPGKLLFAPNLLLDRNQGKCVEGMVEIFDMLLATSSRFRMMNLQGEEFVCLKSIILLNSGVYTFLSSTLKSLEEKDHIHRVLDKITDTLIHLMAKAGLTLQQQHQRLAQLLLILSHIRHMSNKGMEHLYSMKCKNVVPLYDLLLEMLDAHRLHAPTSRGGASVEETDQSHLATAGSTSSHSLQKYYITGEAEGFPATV
Method in brief: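 Chemicals (0.002–200 uM, 10 points) pre-incubated 2 h with alginate-encapsulated induced male Sprague Dawley rat liver S9 or S9-free, then medium applied 24 h to VM7Luc4E2 cells; luciferase. Endpoint is per-concentration difference, S9-positive minus negative.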

[8] = target: Estrogen receptor (Homo sapiens) (UniProt P03372); assay: CCTE_Deisenroth_AIME_96WELL_LUC_Active: CCTE's 96-well Estrogen Receptor Transactivation Assay with AIME metabolic competence (ERTA luciferase; metabolism positive), Deisenroth Lab (AID 2284023)
Method in brief: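 Chemicals pre-incubated 2 h with alginate-immobilized phenobarbital/beta-naphthoflavone-induced male Sprague Dawley rat liver S9, then medium transferred to VM7Luc4E2 cells for 24 h luciferase read-out. 10-point series 0.002 - 200 uM; fitted relative to 17beta-estradiol.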

[9] = target: Estrogen receptor (Homo sapiens) (UniProt P03372); assay: CCTE_Deisenroth_AIME_96WELL_LUC_Inactive: CCTE's 96-well Estrogen Receptor Transactivation Assay without AIME metabolic competence (ERTA luciferase; metabolism negative), Deisenroth Lab (AID 2284025)
Method in brief: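 VM7Luc4E2 breast cells, luciferase read 24 h after dosing with medium pre-incubated 2 h on alginate-water lids (metabolism negative). 10-point series 0.002–200 uM, single technical replicate, n≥4; fit relative to 17beta-estradiol.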

[10] = CCTE_Deisenroth_AIME_96WELL_CTox_Active: Cytotoxicity Assessment (CTOX) in CCTE's 96-well Estrogen Receptor Transactivation Assay with AIME metabolic competence (metabolism positive), Deisenroth Lab (AID 2284028)
Method in brief: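 Chemicals (0.002–200 uM) were first incubated 2 h with alginate-immobilized phenobarbital/beta-naphthoflavone-induced male rat liver S9; conditioned medium then went onto VM7Luc4E2 cells for 24 h, with viability read by protease-substrate fluorescence, fitted bidirectionally.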

[11] = CCTE_Deisenroth_AIME_96WELL_CTox_Inactive: Cytotoxicity Assessment (CTOX) in CCTE's 96-well Estrogen Receptor Transactivation Assay without AIME metabolic competence (metabolism negative), Deisenroth Lab (AID 2284029)
Method in brief: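 Chemicals (0.002 - 200 uM, 10 points) incubated 2 h with alginate-water microspheres (no S9), then medium moved onto VM7Luc4E2 cells for 24 h. Viability by protease-substrate cleavage to fluorescent probe; bidirectional fitting.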

[12] = target: Estrogen receptor (Homo sapiens) (UniProt P03372); assay: CCTE_Deisenroth_AIME_384WELL_LUC_Active: CCTE's 384-well Estrogen Receptor Transactivation Assay with AIME metabolic competence (ERTA luciferase; metabolism positive), Deisenroth Lab (AID 2284030)
Method in brief: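 In this metabolism-positive format, a 2-hour exposure to alginate-immobilized rat S9 precedes a 24 hour luciferase transactivation readout in VM7Luc4E2 cells. Dosing spans 10 concentrations from 0.002 to 200 uM.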

[13] = CCTE_Shafer_MEA_dev_firing_rate_mean: CCTE's Neural Network Formation Assay for Mean Firing Rate, Shafer Lab (AID 2284031; active = hit-call score of the fitted dose curve at least 0.9, where 1 is the maximum; inactive = score below 0.9;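 as to AC50: curve fitted for loss of firing so AC50 reflects decreased mean firing rate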)
Method in brief: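 Rat primary cortical neurons were seeded on multielectrode arrays and treated from plating through day 12, with redosing at each feed. Spontaneous spiking was recorded four times; mean firing rate AUC was fitted downward against DMSO.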

[14] = CCTE_Shafer_MEA_dev_per_burst_spike_percent: CCTE's Neural Network Formation Assay for Percent of Spikes in a Burst, Shafer Lab (AID 2284032; active = hit-call score of the fitted dose curve at least 0.9, where 1 is the maximum; inactive = score below 0.9;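 as to AC50: fitted as a decrease in burst spike percentage below DMSO baseline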)
Method in brief: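 Rat primary cortical neurons on 16-electrode MEA wells, dosed from plating day 0 for 12 days with renewal on DIV 5 and 9; spikes-in-bursts percentage averaged over bursting electrodes, collapsed as AUC across days 5, 7, 9, 12; loss direction versus DMSO.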

[15] = CCTE_Shafer_MEA_dev_active_electrodes_number: CCTE's Neural Network Formation Assay for Number of Active Electrodes, Shafer Lab (AID 2284040);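 as to AC50: potency for loss of active electrodes versus DMSO so lower counts are hits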
Method in brief: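 Primary rat cortical neurons on 16-electrode MEA wells, exposed from day 0 through day 12 with compound renewed at DIV 5 and 9 feeds. Active electrodes (mean firing ≥5 spikes/min) counted at DIV 5, 7, 9, 12; trapezoidal AUC across days, loss-of-signal versus DMSO.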

[16] = CCTE_Shafer_MEA_dev_burst_rate: CCTE's Neural Network Formation Assay for Burst Rate, Shafer Lab (AID 2284042; active = hit-call score of the fitted dose curve at least 0.9, where 1 is the maximum; inactive = score below 0.9;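 as to AC50: potency for loss of burst rate below DMSO control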)
Method in brief: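 Primary rat cortical neurons on PEI-coated 48-well MEA plates (laminin added with cells at plating) (16 electrodes/well), exposed from plating to day 12, dosing renewed at DIV 5 and 9. Burst rate averaged over active electrodes, recorded DIV 5, 7, 9, 12, summarized as AUC; loss versus DMSO.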

[17] = CCTE_Shafer_MEA_dev_bursting_electrodes_number: CCTE's Neural Network Formation Assay for Number of Bursting Electrodes, Shafer Lab (AID 2284043)
Method in brief: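 Primary rat cortical neurons plated on 16-electrode MEA wells, exposed from day 0 with compound renewed at DIV 5 and 9. Electrodes bursting ≥1 burst per 2 min counted on days 5, 7, 9 and 12; trapezoidal AUC across days, fitted for loss versus DMSO.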

[18] = CCTE_Shafer_MEA_dev_per_burst_interspike_interval: CCTE's Neural Network Formation Assay for Burst Interspike Interval, Shafer Lab (AID 2284044; active = hit-call score of the fitted dose curve at least 0.9, where 1 is the maximum; inactive = score below 0.9;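 also: mean spike spacing inside bursts as AUC over recordings on days 5 7 9 12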)
Method in brief: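 Developmental network-formation MEA in primary rat cortical cultures with exposure spanning days 0–12. Within-burst ISI is averaged per well and integrated across recording days by area under the curve, with DMSO as negative control baseline.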

[19] = CCTE_Shafer_MEA_dev_burst_duration_mean: CCTE's Neural Network Formation Assay for Mean Burst Duration, Shafer Lab (AID 2284045; active = hit-call score of the fitted dose curve at least 0.9, where 1 is the maximum; inactive = score below 0.9)
Method in brief: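 Primary rat cortical neurons on 48-well 16-electrode MEA plates, exposed from day 0 with renewal at DIV 5 and 9; spontaneous activity recorded on days 5, 7, 9, 12. Well-mean burst duration across bursting electrodes, collapsed as trapezoidal AUC; DMSO baseline.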

[20] = CCTE_Shafer_MEA_dev_interburst_interval_mean: CCTE's Neural Network Formation Assay for Mean Interburst Interval, Shafer Lab (AID 2284046; active = hit-call score of the fitted dose curve at least 0.9, where 1 is the maximum; inactive = score below 0.9;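 also: well-mean interburst interval of bursting electrodes as AUC over four recording days; curve fitted for decrease in interburst interval relative to DMSO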)
Method in brief: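 Recordings on days 5, 7, 9 and 12 give well-mean interburst interval across actively bursting electrodes, summarized as area under the curve. Cultures: rat cortical neurons, continuous exposure from day 0, compound renewed at feeds; decrease analyzed versus DMSO.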

OC1CCC(C2CCCCC2)CC1 (stereo unspecified)
outcome [1]: inactive | outcome [2]: inactive | AC50 [3]: 30 µM (active) | outcome [4]: inactive

CC(C)CCCCCCOC(=O)CCCCC(=O)OCCCCCCC(C)C
outcome [1]: inactive | outcome [2]: inactive | outcome [3]: inactive | outcome [4]: inactive

COc1ccc([N+](=O)[O-])cc1N
AC50 [5]: 100 µM (active) | AC50 [6]: 100 µM (active) | outcome [7]: inactive

c1ccc2cc3c(ccc4ccccc43)cc2c1
AC50 [8]: 11.8 µM (active) | AC50 [9]: 5.25 µM (active) | outcome [10]: inactive | outcome [11]: inactive | AC50 [12]: 53.8 µM (active) | outcome [13]: inactive | outcome [14]: inactive | outcome [6]: inactive | outcome [15]: inactive | AC50 [7]: 64.2 µM (active) | outcome [16]: inactive | outcome [17]: inactive | outcome [18]: inactive | outcome [19]: inactive | outcome [20]: inactive

Cc1ccc(S(=O)(=O)O)c(C)c1
outcome [12]: inactive | outcome [5]: inactive | outcome [6]: inactive | outcome [7]: inactive

CC1=C(/C=C/C(C)=C/C=C/C(C)=C/C(=O)O)C(C)(C)CCC1
AC50 [13]: 2.98 µM (active) | AC50 [14]: 19.6 µM (active) | AC50 [15]: 15 µM (active) | AC50 [16]: 4.01 µM (active) | outcome [18]: inactive | outcome [19]: inactive | AC50 [20]: 3.54 µM (active)

CCCCC(CC)COC(=O)CCCCC(=O)OCC(CC)CCCC (stereo unspecified)
outcome [8]: inactive | outcome [9]: inactive | outcome [10]: inactive | outcome [11]: inactive

CC(C)(C)c1ccc(O)c(C(C)(C)C)c1
AC50 [8]: 26.4 µM (active) | AC50 [10]: 155 µM (active) | AC50 [11]: 163 µM (active) | AC50 [5]: 171 µM (active) | AC50 [6]: 179 µM (active) | AC50 [7]: 77.6 µM (active)

CCN(CC)CCNc1ccc(CNC=O)c2sc3ccc(OC)cc3c(=O)c12
AC50 [5]: 130 µM (active) | AC50 [6]: 120 µM (active) | AC50 [7]: 5.72 µM (active)

c1ccc2c(c1)Cc1ccccc1-2
outcome [8]: inactive | outcome [13]: inactive | outcome [14]: inactive | outcome [15]: inactive | outcome [16]: inactive | outcome [17]: inactive | outcome [18]: inactive | outcome [19]: inactive | outcome [20]: inactive

CCCCCCCC(=O)O
outcome [5]: inactive | outcome [6]: inactive | AC50 [7]: 42.1 µM (active)

N#C[C@@H]1CC(F)(F)CN1C(=O)CNC1CC2CCC(C1)N2c1ncccn1 (stereo partly specified)
outcome [12]: inactive | outcome [5]: inactive | outcome [6]: inactive | outcome [7]: inactive
